Our source for the Potency and outcome values is PubChem BioAssay (Tox21).

“And” between values parts separate entries of the source, which are not always exact repeats. Equal entries are not always repeated. A number with no mark means an inactive call. The source made the active and inactive calls. Unless noted, calls follow the shape of the dose curve; as a rule, active = well fitted curve in the direction sought with a large enough effect in the repeat runs; inconclusive = weak or mixed curves; inactive = no such curve, though single readings can be large; an effect the other way counts as inactive or inconclusive.

Assay [1] can be described thus: qHTS assay for small molecule agonists of the p53 signaling pathway - cell viability (AID 651633; calls by dose curve; also: nearly all actives have a fitted effect of over 30% in size; also: potency is read from the fitted curve at half-maximal effect). In short, it runs like this: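 Viability counter-read: CellTiter-Glo luminescence (30 min, room temperature) in the same p53RE-bla plates. These plates had been exposed to compounds for 16 h at 37 C.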
(In general: Quantitative high-throughput screening tests each substance at several concentrations.)

Assay [2] in a line: qHTS assay for small molecules that induce genotoxicity in human embryonic kidney cells expressing luciferase-tagged ATAD5 - cell viability (AID 651634; calls by dose curve; also: nearly all actives have a fitted effect of over 25% in size; also: potency is read from the fitted curve at half-maximal effect). In short, it runs like this: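 Quantitative high-throughput format. HEK293T cells expressing ATAD5 fused to luciferase were plated at 2,000 cells/well and treated 15.5 hr with compound versus DMSO. Viability was determined by fluorescent live-cell protease substrate, 30 min at 37C.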

A short description of assay [3]: qHTS assay to test for compound auto fluorescence at 590 nm (red) in HepG2 cells (AID 720674). In short, it runs like this:
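1 hr compound incubation on HepG2 cells, 37 C, 5% CO2; plate read ex 540 nm / em 590 nm; intensities reported as Rose Bengal sodium equivalents.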

Assay [4] can be described thus: qHTS assay to test for compound auto fluorescence at 535 nm (green) in HepG2 cells (AID 720675).
A short description of assay [5]: qHTS assay to test for compound auto fluorescence at 460 nm (blue) in HEK293 cells (AID 720678). In short, it runs like this: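 Cells were seeded and left to adhere for 4-5 hr at 37C. Compounds were then pin-transferred. After an overnight incubation at 37C under 5% CO2, intrinsic fluorescence at 405/460 nm was measured and referenced to triamterene.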
The nature of assay [6]: qHTS assay to test for compound auto fluorescence at 590 nm (red) in HEK293 cells (AID 720679). The essentials:
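Each well held 2,000 HEK293 cells in medium containing 10% dialyzed FBS. Following 4-5 hr attachment at 37C, 23 nL test compound or DMSO was added; plates sat overnight, and red fluorescence (540/590nm) was recorded.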

Assay [7] in a line: qHTS assay to test for compound auto fluorescence at 535 nm (green) in HEK293 cells (AID 720680).
The nature of assay [8]: qHTS assay to test for compound auto fluorescence at 460 nm (blue) in HEK293 cell free culture (AID 720681). In short, it runs like this:
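Blue fluorescence (Ex 405/Em 460 nm, triamterene-equivalent) was read immediately after pin transfer of compound or DMSO into medium (DMEM, 10% FBS) without cells.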

Assay [9] is described as follows: qHTS assay to test for compound auto fluorescence at 535 nm (green) in HEK293 cell free culture (AID 720682). The essentials: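 Intrinsic compound fluorescence is measured in culture medium containing 10% FBS, with excitation at 485 nm and detection at 535 nm, referenced to fluorescein.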
Assay [10] is described as follows: qHTS assay to test for compound auto fluorescence at 590 nm (red) in HEK293 cell free culture (AID 720683). In short, it runs like this: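 Red-channel autofluorescence of compounds in culture medium (DMEM, 10% FBS), no cells, measured at 540/590 nm. Rose Bengal sodium is the reference fluorophore for equivalence.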
Assay [11] is described as follows: qHTS assay to test for compound auto fluorescence at 590 nm (red) in HepG2 cell free culture (AID 720684). The essentials:
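No cells present: MEM + 10% FBS only. Compound pinned in, red label read (540/590 nm). Activity = fluorescence equivalent to Rose Bengal sodium.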

Assay [12] is described as follows: qHTS assay to test for compound auto fluorescence at 460 nm (blue) in HepG2 cell free culture (AID 720685). In short, it runs like this: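 Cell-free plates of MEM plus 10% FBS received 23 nL compound or DMSO vehicle; blue-channel (405/460 nm) intensity scored against triamterene as reference fluorophore.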
Assay [13] can be described thus: qHTS assay to test for compound auto fluorescence at 535 nm (green) in HepG2 cell free culture (AID 720686).
Assay [14] can be described thus: qHTS assay to test for compound auto fluorescence at 460 nm (blue) in HepG2 cells (AID 720687). The essentials:
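Blue-channel autofluorescence (Ex/Em 405/460 nm, triamterene-equivalent) was measured after 1 hr compound exposure at 37 C, 5% CO2. Cells were HepG2, plated overnight at 37 C in MEM plus 10% FBS.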

Assay [15] has as its target Glucocorticoid receptor (Homo sapiens) (UniProt P04150). The experiment in a line: qHTS assay to identify small molecule agonists of the glucocorticoid receptor (GR) signaling pathway (AID 720691; active = well fitted activation curve with a large enough effect in the signal ratio in the repeat runs, not every such curve was filed as active; inconclusive = weak or mixed curves, or effect the other way; inactive = no such curve, though single readings can be large or run the other way; the % refers to the signal ratio; also: potency is read from the fitted curve at half-maximal effect). In short, it runs like this: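 A HeLa cervical cancer line expressing GR and a glucocorticoid response element-driven beta-lactamase gene is treated with compounds for 18 h; LiveBLAzer B/G FRET substrate is then applied and fluorescence read.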

For assay [16] the target is unchanged. The experiment in a line: qHTS assay to identify small molecule antagonists of the glucocorticoid receptor (GR) signaling pathway (AID 720692; active = well fitted inhibition curve with a large enough effect in the signal ratio in the repeat runs, not every such curve was filed as active; inconclusive = weak or mixed curves, or effect the other way; inactive = no such curve, though single readings can be large or run the other way; the % refers to the signal ratio; also: potency is read from the fitted curve at half-maximal effect). In short, it runs like this:
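GRE-bla HeLa line, dex-stimulated (5 nM final). Compound exposure 18 h, 37 C. Beta-lactamase FRET read after 2 h RT substrate.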

The nature of assay [17]: qHTS assay for small molecule disruptors of the mitochondrial membrane potential - cell viability (AID 720634; calls by dose curve; also: nearly all actives have a fitted effect of over 20% in size; also: potency is read from the fitted curve at half-maximal effect). In short, it runs like this: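 Same-well counter-screen: following the MMP dye addition, CellTiter-Glo was added to 1 hr compound-treated HepG2 cells and luminescence read after 30 min at room temperature.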
The nature of assay [18]: qHTS assay for small molecule disruptors of the mitochondrial membrane potential (AID 720635). Also: potency is read from the fitted curve at half-maximal effect. In short, it runs like this:
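Mitochondrial membrane potential tracked with Mito-MPS dye, red aggregates (ex 540/em 590 nm) against green monomers (ex 490/em 535 nm). Compound treatment 1 hr at 37C, dye 30 min in HepG2.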

Chain of Glucocorticoid receptor (Homo sapiens) (P04150 whole entry, looked up): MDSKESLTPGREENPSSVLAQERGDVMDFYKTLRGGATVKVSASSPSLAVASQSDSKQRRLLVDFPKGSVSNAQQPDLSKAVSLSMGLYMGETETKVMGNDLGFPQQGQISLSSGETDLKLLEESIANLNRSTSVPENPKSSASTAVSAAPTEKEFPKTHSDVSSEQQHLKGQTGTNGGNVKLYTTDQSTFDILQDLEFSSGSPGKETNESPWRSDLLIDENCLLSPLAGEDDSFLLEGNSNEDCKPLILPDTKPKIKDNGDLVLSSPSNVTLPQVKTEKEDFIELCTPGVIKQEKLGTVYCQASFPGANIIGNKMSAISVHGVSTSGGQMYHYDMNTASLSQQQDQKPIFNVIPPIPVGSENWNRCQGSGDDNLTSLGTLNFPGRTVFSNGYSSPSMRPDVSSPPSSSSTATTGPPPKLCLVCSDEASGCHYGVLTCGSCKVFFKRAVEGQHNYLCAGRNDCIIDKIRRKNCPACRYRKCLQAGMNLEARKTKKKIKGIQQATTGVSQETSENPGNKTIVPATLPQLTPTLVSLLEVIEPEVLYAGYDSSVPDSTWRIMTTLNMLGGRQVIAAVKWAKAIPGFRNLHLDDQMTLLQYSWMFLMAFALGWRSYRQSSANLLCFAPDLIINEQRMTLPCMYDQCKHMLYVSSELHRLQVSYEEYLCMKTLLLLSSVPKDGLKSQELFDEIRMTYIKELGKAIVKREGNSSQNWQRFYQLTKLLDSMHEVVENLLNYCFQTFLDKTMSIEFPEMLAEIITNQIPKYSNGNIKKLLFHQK

Turning to `O=P(OCC(Br)CBr)(OCC(Br)CBr)OCC(Br)CBr` (stereo not drawn), the Potency result in [1], in assay [2] and in [15] was “inactive” in each case. In addition, the molecule was classed as inactive in [3], in assay [4], in assay [5], in assay [6], in [7] and in [8]. Also, the molecule was called inactive in assay [9], in [10], in [11], in assay [12], in assay [13] and in assay [14]. Moreover, the Potency in assay [16] was 55.7 µM (active).
For the molecule `C=CC(=O)OCC`, the Potency entry in assay [1], in assay [2], in assay [17], in [15] and in assay [16] was “inactive” in each case. The result in assay [3], in [4], in [5], in [6], in assay [7] and in [8] was inactive. Besides, the molecule was classed as inactive in assay [9], in assay [10], in assay [11], in [12] and in assay [14].
As to `Nc1ccc2c(c1)Cc1ccccc1-2`, the Potency entry in [1], in [2], in [17] and in assay [15] was “inactive” in each case. The call in assay [3], in assay [4], in assay [5], in [6], in assay [7] and in assay [8] was inactive. The outcome in [9], in assay [10], in assay [11], in [12], in assay [13] and in assay [14] was inactive.
For `CCC(C)(C)c1ccc(O)c(C(C)(C)CC)c1`, the Potency was 21.4 µM (active) and 27.3 µM (active) in assay [1]; 53.9 µM (active) in assay [2]; 6.04 µM (active) in assay [17]; 1.52 µM (active) and 1.37 µM (active) in [18]. The molecule was classed as inactive in assay [3], in [4], in assay [5], in assay [6], in [7] and in [9]. Moreover, the call in [10], in assay [11], in assay [12], in assay [13] and in assay [14] was inactive.
`CN(C)c1ccc(N=O)cc1`: the Potency in assay [2] is 61.3 µM (active) and 54.5 µM (active); in [17] it was 17.3 µM (active) and 48.6 µM (active); in [16] it was 38.9 µM (active). Besides, the result in assay [3], in [4], in assay [5], in [6], in assay [7] and in [8] was inactive. The call in assay [9], in assay [10], in assay [11], in assay [12], in assay [13] and in assay [14] was inactive. Also, the Potency entry in [15] is “inactive”.
`COP(=O)(OC)OC(Br)C(Cl)(Cl)Br` (stereo not drawn): the Potency entry in assay [2], in assay [17], in [15] and in assay [16] was “inactive” in each case. Besides, the outcome in [3], in [4], in assay [5], in [6], in [7] and in assay [8] was inactive. Further, the molecule was classed as inactive in [9], in [10], in assay [11], in assay [12] and in assay [14].
With `ClCc1ccccc1Cl`, the Potency entry in [1], in [2], in assay [17], in assay [15] and in assay [16] was “inactive” each time. The call in assay [3], in assay [4], in assay [5], in assay [6], in assay [7] and in assay [8] was inactive. Besides, the molecule was classed as inactive in assay [9], in [10], in assay [11], in assay [12] and in [14].
For the molecule `CN1C(=O)CN=C(c2ccccc2)c2cc([N+](=O)[O-])ccc21`, the Potency entry in assay [1] is “inactive”. For the same molecule, the result in [3], in [4], in assay [6], in assay [7], in assay [8] and in assay [9] was inactive. The call in assay [10], in assay [11], in assay [12], in [13] and in assay [14] was inactive. The Potency in [15] was 0.338 µM [inconclusive] (active).
